Results on 30 molecules are retold here after PubChem BioAssay (NCATS).

Records with an inconclusive call do not appear. Activity calls are given as the source filed them. Calls follow the shape of the full dose curve.

Assay [1] in a line: Cytotoxicity counterscreen for inhibitors of SARS-CoV-2 cell entry (AID 1645845). Also: nearly all actives have a fitted effect of over 50% in size. The following applies: outcome: dose series up to 57.1 µM unless noted. The method, boiled down: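 ATP-content luminescence (ATPLite 1step, 15 min RT) read after 48 h compound exposure of Expi293F cells stably expressing human ACE2; normalized to cells-only wells and media-only wells.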
In general terms: The purpose of a counterscreen is to sort out artefacts and off-target activity.

The nature of assay [2]: Primary qHTS to identify inhibitors of SARS-CoV-2 cell entry (AID 1645846). Also: nearly all actives have a fitted effect of over 45% in size. The conditions noted are these: SARS-CoV-2 pseudovirus cell entry assay, luminescence; activity change, negative = inhibition: at 57.1 µM (top of the series) unless noted. The method, boiled down:
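Data are normalized to wells receiving SARS-CoV-2-S pseudoparticles and those given bald particles. Entry signal was luciferase luminescence in stable hACE2 Expi293F cells, 48 hr post-infection, after 1 hr compound pretreatment.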
(In general: qHTS replaces the single test concentration by a dilution series.)
Potency is read from the fitted curve at half-maximal effect.

For the molecule `CN[C@@H](C)C(=O)N[C@H](C(=O)N1CCC[C@H]1C(=O)Nc1sc(-c2ncco2)nc1-c1ccccc1)C1CCCCC1`, the Potency result in assay [1] and in assay [2] was “inactive” in each case.

For `COc1ncc(-c2ccc3c(Nc4cc(Oc5cc(F)cc(F)c5)cc(C(=O)O)c4)c(S(=O)(=O)NC4CC4)cnc3c2)c(OC)n1`, the Potency result in assay [1] is “inactive”. Further, the activity change, negative = inhibition in assay [2] is -25%.

For the molecule `O=C(/C=C/c1ccc(Cl)cc1)N1CCC2(CC1)CN(Cc1ccc(Cl)c(Cl)c1)C(=O)O2`, in assay [1], the Potency result was “inactive”. For the same molecule, the activity change, negative = inhibition in assay [2] was found to be 0.824%.

For `CC(C)NC(=O)C1CCC(n2c(NC(=O)c3ccc(F)cc3)nc3ccc(CN4CCC(C(C)(C)O)CC4)cc32)CC1` (stereo not given), in assay [1], the Potency entry was “inactive”. For the same molecule, the activity change, negative = inhibition in assay [2] was -10.3% [at 27.1 µM].

Consider `O=C(NCCCNC(=O)c1ccc[nH]c1=O)c1cc(-c2ccccc2)on1`, for which the Potency result in assay [1] and in assay [2] was “inactive” throughout.

`O=C(NC[C@H](O)CN1CCc2ccccc2C1)c1ccnc(NC2CCC2)c1`: the Potency result in assay [1] is “inactive”. Moreover, in assay [2], the activity change, negative = inhibition turned out to be 4.47%.

As for `COc1ccc(-c2oc3c(CC=C(C)C)c(OC4O[C@H](CO)[C@@H](O)[C@H](O)[C@H]4O)cc(O)c3c(=O)c2OC2O[C@@H](C)[C@H](O)[C@@H](O)[C@H]2O)cc1` (stereo not given in full), in assay [1], the Potency result is “inactive”. For the same molecule, the activity change, negative = inhibition in assay [2] is -18.5%.

Consider `Cc1c[nH]c2nc(Nc3ccc(N4CCN(C)CC4)c(F)c3)nc(-c3cccc(CC#N)c3)c12`, for which the Potency was 8.91 µM (active) in assay [1] and 2.51 µM (active) in assay [2].

`Cc1ccc(-c2ccc3ncc4c(c3n2)n(C2CCN(C(=O)[C@H](C)O)CC2)c(=O)n4C)cn1`: in assay [1], the Potency entry was “inactive”. Also, the activity change, negative = inhibition in assay [2] is -95.8%.

Take `CCCCNc1ncc2c(-c3ccc(F)cc3)nn(CC3CCC(N)CC3)c2n1` (stereo not given): the Potency entry in assay [1] is “inactive”. The Potency in assay [2] is 10 µM (active).

On to `C[C@@H]1N=C(N)NC(N(C)C)=N1`, for which, in assay [1], the Potency entry is “inactive”. The activity change, negative = inhibition in assay [2] was -14.7%.

As to `CC1(C)CN(C(=O)c2ccc(-c3cccc4nc(NC(=O)C5CC5)nn34)cc2)C1`, in assay [1], the Potency entry was “inactive”. Besides, the activity change, negative = inhibition in assay [2] was -61.8%.

With `Cc1ccc(NC(=O)c2ccc(CN3CC[C@H](N(C)C)C3)c(C(F)(F)F)c2)cc1Nc1nccc(-c2cncnc2)n1`, in assay [1], the Potency entry was “inactive”. Moreover, in assay [2], the activity change, negative = inhibition was -12% [at 27.1 µM].

Take `O=C(CCCc1ccc2cccnc2n1)NCc1cc(-c2ccc(F)c(C(F)(F)F)c2)no1`: in assay [1], the Potency entry is “inactive”. Moreover, in assay [2], the activity change, negative = inhibition is -12.5%.

Consider `CC(C)(O)c1coc(S(=O)(=O)NC(=O)Nc2c3c(cc4c2CCC4)CCC3)c1`, for which the Potency entry in assay [1] and in assay [2] was “inactive” in each case.

For the molecule `N=C1S/C(=C\c2ccc(-c3ccc4c(c3)C(=O)NC4=O)o2)C(=O)N1c1ccc(Br)cc1`, the Potency result in assay [1] was “inactive”. For the same molecule, the activity change, negative = inhibition in assay [2] was -8.86% [at 27.1 µM].

For the molecule `O=C1S/C(=C\c2ccc(OCc3cccc(B(O)O)c3)cc2)C(=O)N1Cc1ccc(F)cc1`, the Potency result in assay [1] is “inactive”. The activity change, negative = inhibition in assay [2] is -28.4%.

For the molecule `c1cn2cc(-c3ccc4cn[nH]c4c3)nc(Nc3ccc(N4CCOCC4)cc3)c2n1`, the Potency in assay [1] is 2.82 µM (active). Further, the activity change, negative = inhibition in assay [2] is -27%.

With `CN1C(=O)[C@@H](NC(=O)c2n[nH]c(Cc3ccccc3)n2)COc2ccccc21`, the Potency entry in assay [1] and in assay [2] was “inactive” in each case.

As for `CN(C(=O)CNC(=O)/C=C/c1cccc(Cl)c1)C1CCS(=O)(=O)CC1`, the Potency result in assay [1] was “inactive”. The activity change, negative = inhibition in assay [2] was -2.44%.

On to `Cc1nc(NC(=O)N2CCCC2C(N)=O)sc1-c1ccnc(C(C)(C)C(F)(F)F)c1` (stereo not given), for which the Potency entry in assay [1] was “inactive”. Besides, the activity change, negative = inhibition in assay [2] is -29.8%.

Consider `N#CCC1(n2cc(-c3ncnc4[nH]ccc34)cn2)CN(C2CCN(C(=O)c3ccnc(C(F)(F)F)c3F)CC2)C1`, for which the Potency entry in assay [1] and in assay [2] was “inactive” throughout.

As for `Cn1cc(-c2ccc3c(c2)CCN3C(=O)Cc2cccc(C(F)(F)F)c2)c2c(N)ncnc21`, in assay [1], the Potency entry was “inactive”. Besides, the activity change, negative = inhibition in assay [2] was found to be 3.56%.

As to `O=C1OC(COc2ccccc2[N+](=O)[O-])CC1Cc1ccccc1` (stereo not given), in assay [1], the Potency entry was “inactive”. The activity change, negative = inhibition in assay [2] was -2.39%.

Consider `N[C@@H]1CN(c2c(F)cc3c(=O)c(C(=O)O)cn([C@@H]4C[C@@H]4F)c3c2Cl)CC12CC2`, for which the Potency entry in assay [1] is “inactive”. Besides, the activity change, negative = inhibition in assay [2] is -5.2%.

Regarding `O=C(O)[C@H](CC(=O)N1C[C@H]2CCCC[C@H]2C1)Cc1ccccc1`, the Potency entry in assay [1] is “inactive”. Further, the activity change, negative = inhibition in assay [2] was -3.3%.

Turning to `CC(=O)N[C@H]1[C@H](O[C@@H]2c3ccc(c(Cl)c3)Oc3cc4cc(c3O[C@@H]3O[C@H](CO)[C@@H](O)[C@H](O)[C@H]3NC(=O)CCCCCCCC(C)C)Oc3ccc(cc3Cl)C[C@H]3NC(=O)[C@H](N)c5ccc(O)c(c5)Oc5cc(O)cc(c5)[C@H](NC3=O)C(=O)N[C@H]4C(=O)N[C@H]3C(=O)N[C@@H]2C(=O)N[C@@H](C(=O)O)c2cc(O)cc(O[C@H]4O[C@H](CO)[C@@H](O)[C@H](O)[C@@H]4O)c2-c2cc3ccc2O)O[C@H](CO)[C@@H](O)[C@@H]1O`, the Potency result in assay [1] is “inactive”. In addition, in assay [2], the activity change, negative = inhibition is -12.4%.

Consider `Cc1cc(O[C@@H](CCC(F)(F)F)c2ccc(C(=O)NCCC(=O)O)cc2)cc(C)c1-c1ccc(C(C)(C)C)cc1`, for which the Potency entry in assay [1] is “inactive”. The activity change, negative = inhibition in assay [2] is -0.0119%.

In the case of `Cc1cc(Oc2ccc3nc(COc4ccc(CC5SC(=O)NC5=O)cc4)n(C)c3c2)cc(C)c1N` (stereo not given), in assay [1], the Potency result is “inactive”. Besides, the activity change, negative = inhibition in assay [2] amounted to 2.59%.

`CC1(C)SCCN(S(=O)(=O)c2ccc(OCC#CCO)cc2)[C@H]1C(=O)NO`: the Potency result in assay [1] was “inactive”. Moreover, the activity change, negative = inhibition in assay [2] was -8.73%.
